# Bioassay records as filed in PubChem.
# MRP reversal: reverses drug resistance mediated by MRP. AID 602. 0.04% of 85,000 active. differential viability (reversal), % at 10 µM. H69AR cells + 2 uM doxorubicin, CellTiter-Glo, 72 h;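 active means viability drop by adding the cancer drug above about 55%, with treated viability meeting a 40% cutoff, limit read from the data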;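 further: larger differential means the compound sensitizes cells more to doxorubicin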
# MRP1 act: activators of MRP-1; H69AR cells + doxorubicin, viability rescue, CellTiter-Glo; viability increase, % at 10 µM; 0.61% of 140,000 active; AID 799;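 active means viability gain under doxorubicin at or above a set limit, the compound median plus 3 SD, cut at about 4.7% in these data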;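 further: MRP-1 overexpressing cells given doxorubicin 25 µM after compound pretreatment; 18-22 h compound pretreatment then 72 h with doxorubicin before readout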
# Hits are given with their value; . = inactive; / = no result given. Rows were chosen to be rich in hits. Some 0.65% of all compounds tested hit in one or more screens of this group.
SMILES,MRP reversal,MRP1 act
S=C(NC1CCCCC1)N1CCN(c2ccccn2)CC1,/,.
Cc1cccc2c3nc4ccccc4nc3n(CCCN3C(=O)c4ccccc4C3=O)c12,/,5.2
CCC(=O)NC(=S)Nc1ccc(NC(=O)c2ccc([N+](=O)[O-])cc2Cl)cc1,/,.
COc1ccccc1C(=O)NCCC(=O)N1CC(=O)Nc2ccccc21,.,.
S=C(NCc1ccccn1)Nc1cccc(Cl)c1,/,.
Oc1c(C(c2cccs2)N2CCOCC2)sc2ncnn12 (stereo not given),.,.
Cc1n[nH]c(=S)n(/N=C/c2ccccn2)c1=O,.,6.0
Cc1cc(NC(=O)CN2C(=O)S/C(=C\c3ccccc3)C2=O)no1,/,5.1
COc1ccc(OCC(=O)N/N=C(/C)Cc2ccccc2)cc1,/,.
CCOC(=O)c1sc(NC(=O)Nc2ccccc2)cc1C,/,.
Cc1cc(C)n(CC(=O)N/N=C/c2cccs2)n1,/,.
CC(C)(C)c1ccc(C(=O)NNC(=O)c2ccc(Cl)cc2)cc1,/,.
COc1ccc(NC(=O)CCCN2C(=O)/C(=C\c3ccco3)SC2=S)cc1,/,.
CC(=O)c1c(C(C)=O)c(C)n(-c2nc(-c3ccc(C)c(C)c3)c(C)s2)c1C,.,.
COc1ccc(OCc2n[nH]c(=S)o2)cc1,.,.
CCCCCCCC1CC(CSc2ncn[nH]2)OC1=O (stereo not given),.,10
COc1ccc(C(=O)NC(NC(=S)Nc2ccc(S(N)(=O)=O)cc2)C(Cl)(Cl)Cl)cc1 (stereo not given),/,.
CCCCc1ccc(NC(=O)c2c(C)noc2C)cc1,.,8.7
CCC(=O)Nc1ccccc1Oc1ccccc1,.,.
CCC1SC2=NC(C)=C(C(=O)OCCOC)C(c3ccc(C(=O)OC)cc3)N2C1=O (stereo not given),.,7.8
C=CCn1c(COc2ccc(OC)cc2)nnc1SCn1nnc2ccccc2c1=O,/,.
C/C(=N\OC(=O)c1cccc(C)c1)c1sc(-c2ccccc2)nc1C,/,4.7
Cc1cc(C)c(NC(=O)c2sc3nc4c(cc3c2N)C(=O)CC(C)(C)C4)c(C)c1,/,5.4
Cc1ccc(N=C(NOCc2ccc(Cl)cc2Cl)c2nonc2N)c(C)c1,57.0,.
CC(C)(C)c1ccc(-c2nnc3sc(-c4ccncc4)nn23)cc1,/,.
SMILES,MRP reversal,MRP1 act
O=C(NC(=S)NC(=O)c1ccccc1F)c1ccccc1F,/,7.1
COC(=O)CC1SC(=O)NC1=O (stereo not given),.,7.2
COC(=O)/C(=C/Nc1ccccc1)[N+](=O)[O-],.,.
CNc1oc(-c2ccccc2Cl)nc1P(=O)(c1ccccc1)c1ccccc1,/,4.7
COc1cc(/C=C(\C#N)c2ccccn2)ccc1OCc1ccc(Cl)cc1,/,.
Cc1cc(N/N=C/c2ccc(O)cc2O)nc(-c2ccccc2O)n1,/,.
Cc1ccc(NC(=S)Nc2ccc(Br)cc2)cc1,/,.
Nc1nc2n(n1)C(c1cccs1)CC(c1ccc(Br)cc1)N2 (stereo not given),.,5.8
COc1cc(/C=C(/C#N)C(=O)Nc2ccc(C)cc2)ccc1Oc1nc(Cl)ncc1F,/,.
Cc1cc(C)n(CCC(=O)N/N=C/c2ccccc2O)n1,/,5.6
CCOC(=O)C1=C(C)Nc2sc(C(=O)c3ccc(C)cc3)c(N)c2C1c1ccc(C(=O)OC)cc1 (stereo not given),/,6.5
Cc1nn(C)c(C)c1NC(=O)CSc1nc(C2CC2)nc2c1cnn2-c1ccccc1,78,.
CCOc1cc(C(=O)N2CCN(c3ccc(C(C)=O)cc3)CC2)cc(OCC)c1OCC,.,.
CCc1nnc(NC(=O)CCC(=O)N2CCN(CCOc3ccc(C)cc3)CC2)s1,.,5.6
COc1ccc(OC)c(NC(=O)c2cnc(Nc3ccccc3OC)c3ccccc23)c1,/,.
C/C(=N\OC(=O)c1cccc(C(F)(F)F)c1)c1sc(-c2ccccc2)nc1C,/,.
Cc1ccc2cc(CCNC(=O)c3ccc(Br)o3)c(=O)[nH]c2c1,.,.
Cc1ccc2cccc(Oc3ncnc4scc(-c5ccc(Cl)cc5)c34)c2n1,/,.
CC1CCCN(S(=O)(=O)c2ccc(S(=O)(=O)NC(C)c3cccs3)cc2)C1 (stereo not given),/,.
Cc1cccc(C(=O)NNC(=O)c2ccc(-c3ccccc3)cc2)c1,/,.
COc1ccccc1C1CC(c2ccc(Cl)cc2Cl)Nc2nc(N)nn21 (stereo not given),.,5.6
CCOC(=O)C1=C(C)C(c2ccccc2O)NC(=O)N1 (stereo not given),.,.
COc1ccc(C2CC(c3ccc(OC)cc3)n3nc(N)nc3N2)cc1 (stereo not given),.,/
N#Cc1nc(COc2ccccc2)oc1N1CCOCC1,.,.
CC1=C(C(=O)OC(C)C)C(c2cccc(F)c2)N2C(=O)C(C)SC2=N1 (stereo not given),.,5.3
SMILES,MRP reversal,MRP1 act
CCC1SC2=NC(C)=C(C(=O)OC)C(c3ccc(C(=O)OC)cc3)N2C1=O (stereo not given),.,4.9
O=C(c1ccccc1NS(=O)(=O)c1cccc(C(F)(F)F)c1)N1CCc2ccccc21,/,.
COc1ccc(/C=C2/N=C(SC3CCOC3=O)N(c3cccc(OC)c3)C2=O)cc1 (stereo not given),/,5.2
O=C(/C=C/NNC(=O)c1cccc(Br)c1)c1cccc(Br)c1,.,.
CC(OC(=O)c1snc(C(=O)NC2CCCCC2)c1N)C(=O)NC(C)(C)C (stereo not given),.,6.2
COc1ccccc1OCc1ccc(C(=O)NCC2CCCO2)o1 (stereo not given),.,.
O=C(O)CN(CC(=O)O)CC(=O)O,.,/
CCOC(=O)c1oc2ccccc2c1NC(=O)c1ccc2c(c1)OCO2,.,.
O=C(Cc1ccccc1)NC(Nc1ccccc1)C(Cl)(Cl)Cl (stereo not given),/,.
COC(=O)Cc1ccc(NC(=S)NN2CCOCC2)cc1,/,.
CC(/C=C1\SC(=O)N(CC(=O)Nc2ccc(O)cc2)C1=O)=C\c1ccccc1,/,8.7
Cc1ccc(C(C)(C)C)cc1S(=O)(=O)Nc1cccc(S(=O)(=O)NC2=NCCC2)c1,/,.
Brc1ccc(-c2nnc3n2CCCCC3)cc1,.,.
COc1ccc(/C=C2\SC(=S)N(CCCC(=O)Nc3ccccn3)C2=O)cc1OC,/,.
Cc1cc(C)n(CCC(=O)N/N=C/c2ccc(O)cc2O)n1,/,.
CCOC(=O)C1=C(C)Nc2sc(C(=O)c3ccc(F)cc3)c(N)c2C1c1ccc(C(=O)OC)cc1 (stereo not given),/,.
Oc1ccc(Br)cc1C=Nc1ccc2c3c(cccc13)CC2,/,.
CNS(=O)(=O)c1ccc(Cl)nc1,/,.
COC(=O)/C(=C/Nc1ccc(O)cc1)[N+](=O)[O-],.,5.2
Cc1ccc2nc(Nc3nc(CSc4nc5ccccc5s4)cc(=O)[nH]3)nc(C)c2c1,/,11.2
COc1cc(NS(=O)(=O)c2ccc(C)cc2)ccc1-n1cnnn1,.,6.3
Cn1c(SCC(=O)N/N=C/c2ccc([N+](=O)[O-])s2)nnc1-c1ccc(Cl)cc1,/,.
COc1cccc(Nc2ncc(C(=O)O)c3ccccc23)c1,.,5.1
Cc1ccc(Oc2ccc(-c3nnc(-c4ccccc4)o3)cc2[N+](=O)[O-])cc1C,/,.
COc1ccc(S(=O)(=O)NCCc2csc(-c3cccnc3)n2)cc1,.,.
Cn1nnc(NC(=S)NC(=O)c2cccs2)n1,/,.
Cc1ccc(N=Nc2c(N)[nH]n3c(=O)cc(-c4ccccc4)nc23)cc1,/,6.0
Cc1ccc(N2CCN(c3ccc(C)cc3)C2c2cccnc2)cc1,.,.
